{
  "source": "PubChem BioAssay (Tox21)",
  "note": "Inconclusive results are not listed. Activity calls are given as the source filed them. Calls come from the whole dose curve; as a rule, active = well fitted cell-killing curve with a large enough effect in the repeat runs; inconclusive = weak or mixed curves, or effect the other way; inactive = no such curve, though single readings can be large or run the other way. % is set by controls: 0 for no effect and ±100 for the full control effect; potency is the fitted concentration of half-maximal effect.",
  "data": [
    {"test": "qHTS assay for identifying genotoxic compounds that show differential cytotoxicity against isogenic chicken DT40 cell lines with known DNA damage response pathways - Rev3 mutant cell line (AID 743014); note: nearly all actives have a fitted effect of over 55% in size", "conditions": "chicken DT40 Rev3-/- viability, CellTiter-Glo, 40 h; series mostly up to 68.4 µM; activity, negative = cytotoxicity: at the top concentration", "excerpt": "National Center for Advancing Translational Sciences [NCATS]\nNIH Chemical Genomics Center [NCGC]\nU.S. Environmental Protection Agency [EPA]\nNational Institutes of Environmental Health Sciences [NIEHS]\nNational Toxicology Program [NTP]\nU.S. Food and Drug Administration [FDA]\nDNA repair pathways play a critical role in cellular homeostasis by repairing DNA damage induced by endogenous processes and xenobiotics. Isogenic chicken DT40 cell lines deficient in different DNA repair pathways can be used to identify genotoxic compounds and aid in characterizing the nature of the DNA damage induced. Two DNA repair-deficient cell lines with disrupted genes, Rad54/Ku70 or Rev3, were used to screen the Tox21 10K compound library. Possible genotoxicity was based on the presence of a significant increase in cytotoxicity in one or more of the DNA repair-deficient cell lines compared to that observed in the parental DNA repair-proficient cell line. CellTiter Glo viability assay (Promega, Madison, WI) was used to measure cell viability in these cells after compound treatment. This assay includes the data from the Rev3 mutant cell line.\nTox21 Assay Protocol Summary:\n300 DT40 mutant cells in 5 uL/well were dispensed into white, solid-bottom 1536-well plates using a Multidrop Combi (ThermoFisher Scientific, Waltham, MA) dispenser. After the assay plates were incubated at 37 C/5% CO2 for approximately 0.5 hour, 23 nL of compounds dissolved in DMSO, positive controls or DMSO only was transferred into the assay plate by a pintool work station (Kalypsys, San Diego, CA). The assay plates were incubated at 37 C/5% CO2 for 40 hours. After 5 uL per well of CellTiter-Glo reagent was added into each well of the assay plates, the plates were incubated for 30 min at room temperature and the luminescence intensity of the plates was measured using a ViewLux (PerkinElmer, Shelton, CT) plate reader.", "values": [
      {"smiles": "CCCCCCCC/C=C\\CCCCCCCCO", "activity, negative = cytotoxicity": "5.82% (inactive)"},
      {"smiles": "C/C=C/C=C/C=O", "Potency": "54.1 µM (active)"},
      {"smiles": "CO/N=C(/C(=O)N[C@@H]1C(=O)N2C(C(=O)O)=C(COC(N)=O)CS[C@H]12)c1ccco1", "Potency": "inactive"},
      {"smiles": "C[C@@H]1CN(CCCn2c3ccccc3c3ccccc32)C[C@H](C)N1", "Potency": "7.5 µM (active)"},
      {"smiles": "C1COC1", "activity, negative = cytotoxicity": "0.219% (inactive)"},
      {"smiles": "O=[N+]([O-])c1cc(C2CCCCC2)c(O)c([N+](=O)[O-])c1", "Potency": "21.6 µM (active)"},
      {"smiles": "c1cc(N(CC2CO2)CC2CO2)ccc1Cc1ccc(N(CC2CO2)CC2CO2)cc1", "note": "(stereo not given)", "Potency": "0.0611 µM (active)"},
      {"smiles": "NC(=O)c1ccncc1", "activity, negative = cytotoxicity": "10.1% [at 95 µM] (inactive)"},
      {"smiles": "CC1CC(OC(=O)C(O)c2ccccc2)CC(C)(C)N1C", "note": "(stereo not given)", "activity, negative = cytotoxicity": "-0.0928% [at 31.4 µM] (inactive)"},
      {"smiles": "C[C@@H](CN(C)C)CN1c2ccccc2Sc2ccccc21", "Potency": "11.4 µM (active)"},
      {"smiles": "C=C1CCC2CC1C2(C)C", "note": "(stereo not given)", "activity, negative = cytotoxicity": "1.02% (inactive)"},
      {"smiles": "COc1cc(Nc2c(C#N)cnc3cc(OCCCN4CCN(C)CC4)c(OC)cc23)c(Cl)cc1Cl", "Potency": "2.98 µM (active)"},
      {"smiles": "C=C/C(C)=C/C/C=C(\\C)CCC=C(C)C", "Potency": "61.1 µM (active)"},
      {"smiles": "Cc1ccc(OC(=O)c2ccccc2O)cc1", "activity, negative = cytotoxicity": "-9.52% (inactive)"},
      {"smiles": "Cc1ccc2c(Br)cc(Br)c(O)c2n1", "Potency": "9.44 µM (active)"},
      {"smiles": "O=C(O)CCc1nc(-c2ccccc2)c(-c2ccccc2)o1", "activity, negative = cytotoxicity": "6.46% (inactive)"},
      {"smiles": "CCOC(=O)c1ccc(I)cc1", "activity, negative = cytotoxicity": "1.1% [at 95 µM] (inactive)"},
      {"smiles": "CCOC(=O)c1ccc(C#Cc2ccc3c(c2)C(C)(C)CCS3)nc1", "Potency": "29.8 µM (active)"},
      {"smiles": "O=Cc1c2ccccc2c(Cl)c2ccccc12", "activity, negative = cytotoxicity": "-7.85% (inactive)"},
      {"smiles": "Nc1cccc2c1CN(C1CCC(=O)NC1=O)C2=O", "note": "(stereo not given)", "activity, negative = cytotoxicity": "7.41% (inactive)"},
      {"smiles": "O=C(Nc1cccc2c(=O)cc(-c3nn[nH]n3)oc12)c1ccc(OCCCCc2ccccc2)cc1", "activity, negative = cytotoxicity": "6.56% (inactive)"},
      {"smiles": "CCC1CO1", "note": "(stereo not given)", "activity, negative = cytotoxicity": "-4.96% (inactive)"},
      {"smiles": "CCn1cc(C(=O)O)c(=O)c2cc(F)c(N3CCNCC3)cc21", "Potency": "inactive"},
      {"smiles": "Cc1ccco1", "activity, negative = cytotoxicity": "-9.14% (inactive)"},
      {"smiles": "CC(C)Nc1cccnc1N1CCN(C(=O)c2cc3cc(NS(C)(=O)=O)ccc3[nH]2)CC1", "activity, negative = cytotoxicity": "-7.4% (inactive)"},
      {"smiles": "CC=C(Cl)Cl", "activity, negative = cytotoxicity": "1.36% (inactive)"},
      {"smiles": "O=C(OCC(O)CO)c1ccccc1Nc1ccnc2cc(Cl)ccc12", "note": "(stereo not given)", "activity, negative = cytotoxicity": "0.29% [at 31.4 µM] (inactive)"},
      {"smiles": "CCC(C)(C)OC", "activity, negative = cytotoxicity": "-2.72% (inactive)"},
      {"smiles": "C[C@@H]1CC(=O)NN=C1c1ccc(NN=C(C#N)C#N)cc1", "Potency": "18.8 µM (active)"},
      {"smiles": "C=COCC(C)C", "activity, negative = cytotoxicity": "4.61% [at 95 µM] (inactive)"},
      {"smiles": "CC(=O)NC1(c2cccc(F)c2)CCN(CC[C@@]2(c3ccc(Cl)c(Cl)c3)CN(c3ccccc3)C(=O)CO2)CC1", "Potency": "54.6 µM (active)"},
      {"smiles": "CCCCCC[C@@H](O)C/C=C\\CCCCCCCC(=O)O", "activity, negative = cytotoxicity": "12% (inactive)"},
      {"smiles": "OCCOCC#CCOCCO", "activity, negative = cytotoxicity": "-14.2% (inactive)"},
      {"smiles": "CC(=O)N/N=C/c1ccc([N+](=O)[O-])o1", "Potency": "10.6 µM (active)"},
      {"smiles": "COC(=O)CCS", "activity, negative = cytotoxicity": "-0.216% (inactive)"},
      {"smiles": "CCC(OCCCOC)OC(C)=O", "note": "(stereo not given)", "activity, negative = cytotoxicity": "1.82% [at 95 µM] (inactive)"},
      {"smiles": "Cc1ccc(C(C)(C)O)cc1", "activity, negative = cytotoxicity": "-1.98% (inactive)"},
      {"smiles": "N#CCCN(CCO)CCO", "activity, negative = cytotoxicity": "-17% (inactive)"},
      {"smiles": "C(=C\\c1ccccc1)/c1ccccc1", "activity, negative = cytotoxicity": "1.05% [at 95 µM] (inactive)"},
      {"smiles": "Cc1cc(=O)c2c(O)c3c(O)cc(=O)c4c3c3c(cc(O)c1c23)C(C)(C)C=4O", "Potency": "1.06 µM (active)"}
    ]}
  ]
}
